Assay results: PubChem BioAssay (NCI)
The panel holds about 83,000 compounds, 20% with a hit somewhere; the sample as a whole holds those more often.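 96-well plates, one dose, 48 hours. Percent growth reported; active if below 10.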 Calls of active or inactive are those of the source.

The compounds below were run on T-47D breast (assay: NCI-60 one-dose screen, 48 h (100 = growth as untreated, 0 = no growth, -100 = all killed)). Conditions: 10 µM unless noted.
In the case of `Cc1nn(-c2ccccc2)c2ncnc(N/N=C/c3cccc(O)c3)c12`, the growth is reported as 17.8% (inactive). For `C=C1CC[C@@H]2[C@]3(C)COC(c4ccccc4)O[C@@H]3CC[C@@]2(C)[C@@H]1C/C=C1/C(=O)OC[C@H]1O` (stereo partly specified), the growth was 70.6% (inactive). For `CN(C)CCNC(=O)c1ccc(-c2nc3ccc4[nH]ncc4c3c3c2CCC3)cc1`, the growth was 32.8% (inactive). For `Fc1ccc(-c2cc3nc(C(Cl)Cl)nc(-c4ccc(F)cc4)n3n2)cc1`, the growth was 34.3% (inactive). For `C=C(C=O)[C@@H]1CC[C@]2(C)[C@H](C(=O)C=C3[C@H]4C[C@](C)(C(=O)OC)CC[C@]4(C)CC[C@]32C)[C@@]1(C)CCC#N`, the growth was 19.3% (inactive). With `CCc1ccc(SC2c3ccc(N(CC)CC)cc3Oc3nc(N)c(C#N)c(N)c32)cc1` (stereo unspecified) the growth was -27.3% (active). `CCOC(=O)C1=NNC(c2ccc(Cl)cc2)C1C(=O)N1C(=S)NC(=O)C1CC(C)C` (stereo unspecified) was tested, and the growth was 89.1% (inactive). With `C#CCn1cccc1CNc1ccc(OC)cc1` the growth was -55.7% (active). `NC(N)=Nc1ccc(Oc2cccc(NC(N)=Nc3ccc(Br)cc3)c2)cn1` was tested, and the growth was 37.8% (inactive). With `CC1(C)CC[C@]2(CN)CC[C@]3(C)C(=CC[C@@H]4[C@@]5(C)CCCNC(C)(C)[C@@H]5CC[C@]43C)[C@H]2C1` the growth was 78.3% (inactive). `O=C1C(c2ccccc2)=C(N2CCc3ccccc32)OC1(Cl)Cl` was tested, and the growth was 10.1% (inactive). With `CC(=O)c1nnn(-c2c(C(=O)n3nc(C)cc3C)sc(=S)n2-c2ccccc2)c1C` the growth was 113% (inactive). For `COC(=O)C1(C)CCC[C@]2(C)[C@H]3C[C@H]4C(C(C)C)=C[C@]3(CC[C@@H]12)[C@H]1[C@@H]4[C@@H](OC(=O)c2ccco2)CC[C@@H]1OC(=O)c1ccco1` (stereo partly specified), the growth was 98.9% (inactive). For `CC(=O)N1C(=S)NC(=O)C1CC(C)C` (stereo unspecified), the growth was 100% (inactive). In the case of `C#Cc1ccc(C(=O)NCc2ccc(/C=C/C(=O)c3nccn3C)cc2)cc1`, the growth is reported as 34% (inactive). In the case of `Cn1ccnc1C(=O)/C=C/c1ccc(NC(=O)c2ccc(F)cc2)cc1`, the growth is reported as 22.5% (inactive). `O=C(O)c1ccc(-n2cc(CNc3cccc(Cl)c3)c(-c3ccc(F)cc3)n2)cc1` was tested, and the growth was 92.1% (inactive). With `CCC1=Cc2cc(OC)ccc2OC12C=Cc1cc(OC)ccc1O2` (stereo unspecified) the growth was 52.8% (inactive). In the case of `CCO/C=N/C1=C(C#N)C(c2ccc(OC)cc2)c2sc3c(C)cccc3c2O1` (stereo unspecified), the growth is reported as 34.5% (inactive). For `COc1cccc(O)c1/C=C(/C)c1ccc2c(OC)cccc2[o+]1`, the growth was 106% (inactive). For `C#CCNC1CCC(c2csc(C#C)n2)=C1C` (stereo unspecified), the growth was 65.3% (inactive). For `CCO/C=N/C1=C(C#N)C(c2ccc(OC)cc2)c2sc3c(CC)cccc3c2O1` (stereo unspecified), the growth was 35.8% (inactive). In the case of `C=CCn1c(SCC(=O)Nc2ccc(C(=O)/C=C/c3ccc(Cl)cc3)cc2)nnc1-c1c[nH]c2ccccc12`, the growth is reported as 60.5% (inactive). With `N#Cc1cccc(CN2CCC3=C(C2)C(=O)N(Cc2ccc(Cl)cc2)C2=NCCCN23)c1` the growth was 21.2% (inactive). In the case of `CCN(CC)c1cn(-c2ccc(S(N)(=O)=O)cc2)nn1`, the growth is reported as 108% (inactive). `CCCCCc1ccc(S(=O)(=O)Nc2cccc(-c3csc(NC(=O)CCCCCN4CCN(C)CC4)n3)c2)cc1` was tested, and the growth was 43.7% (inactive). `CCCCCc1ccc(S(=O)(=O)Nc2cc(-c3csc(NC(=O)CN4CCN(C)CC4)n3)ccc2OC)cc1` was tested, and the growth was -24.3% (active). In the case of `COc1ccccc1NCc1cccn1Cc1ccc(F)cc1`, the growth is reported as 97% (inactive). For `CC(=O)c1cc(C(=O)c2ccc(Br)cc2)n2cc(C)cc(C)c12`, the growth was 78.8% (inactive). With `O=C1Nc2ccccc2/C1=C/c1ccc(COCC2CO2)n1-c1ccc(O)cc1` (stereo unspecified) the growth was 91.4% (inactive). In the case of `C/C(=N\O)[C@H]1C[C@]23CC[C@]4(C)[C@H](CC[C@@H]5[C@@]6(C)CC/C(=N/O)C(C)(C)[C@@H]6CC[C@]54C)[C@H]2[C@H](C)C1(C)OC3`, the growth is reported as 108% (inactive). With `NC(N)=Nc1ccc(Oc2cccc(Oc3ccc(Cl)c(C(F)(F)F)c3)c2)cn1` the growth was 8.88% (active). With `COc1ccc([C@@H]2c3[nH]c4ccccc4c3C[C@H]3C(=O)N(C4CCN(CC5CCCCC5)CC4)CC(=O)N23)c(OC)c1` the growth was 101% (inactive). For `COc1ccc(C2CC(c3ccc(Nc4nc(NCCO)nc(N5CCOCC5)n4)cc3)=Nc3c(N)nc(N)nc3N2)cc1` (stereo unspecified), the growth was 90.5% (inactive). With `Cc1ccc2c(c1)Oc1nc(N)c(C#N)c(N)c1C2Sc1ccc(F)cc1` (stereo unspecified) the growth was -47.1% (active). With `O=C(CCn1c[n+](CC(=O)c2ccc(-c3ccccc3)cc2)c2ccccc21)Nc1cccc2cccnc12` the growth was 21.6% (inactive). For `O=S(=O)(NCCNc1nccc(-n2cnc3ccccc32)n1)c1ccc(Cl)cc1`, the growth was 97.1% (inactive). For `O=C1CCCc2nc(Nc3ccc(S(=O)(=O)Nc4ccc([N+](=O)[O-])cc4)cc3)ncc21`, the growth was 105% (inactive).

Each compound was assayed on BT-549 breast in the same assay as above. Conditions: 10 µM unless noted.
With `Cc1nn(-c2ccccc2)c2ncnc(N/N=C/c3cccc(O)c3)c12` the growth was 46.8% (inactive). For `C=C1CC[C@@H]2[C@]3(C)COC(c4ccccc4)O[C@@H]3CC[C@@]2(C)[C@@H]1C/C=C1/C(=O)OC[C@H]1O` (stereo partly specified), the growth was 63.8% (inactive). For `CN(C)CCNC(=O)c1ccc(-c2nc3ccc4[nH]ncc4c3c3c2CCC3)cc1`, the growth was -19.5% (active). In the case of `Fc1ccc(-c2cc3nc(C(Cl)Cl)nc(-c4ccc(F)cc4)n3n2)cc1`, the growth is reported as 47% (inactive). For `C=C(C=O)[C@@H]1CC[C@]2(C)[C@H](C(=O)C=C3[C@H]4C[C@](C)(C(=O)OC)CC[C@]4(C)CC[C@]32C)[C@@]1(C)CCC#N`, the growth was 13.8% (inactive). For `CCc1ccc(SC2c3ccc(N(CC)CC)cc3Oc3nc(N)c(C#N)c(N)c32)cc1` (stereo unspecified), the growth was 65.9% (inactive). With `CCOC(=O)C1=NNC(c2ccc(Cl)cc2)C1C(=O)N1C(=S)NC(=O)C1CC(C)C` (stereo unspecified) the growth was 106% (inactive). For `C#CCn1cccc1CNc1ccc(OC)cc1`, the growth was -83.7% (active). `NC(N)=Nc1ccc(Oc2cccc(NC(N)=Nc3ccc(Br)cc3)c2)cn1` was tested, and the growth was 99.2% (inactive). `CC1(C)CC[C@]2(CN)CC[C@]3(C)C(=CC[C@@H]4[C@@]5(C)CCCNC(C)(C)[C@@H]5CC[C@]43C)[C@H]2C1` was tested, and the growth was 101% (inactive). For `O=C1C(c2ccccc2)=C(N2CCc3ccccc32)OC1(Cl)Cl`, the growth was 75.1% (inactive). With `CC(=O)c1nnn(-c2c(C(=O)n3nc(C)cc3C)sc(=S)n2-c2ccccc2)c1C` the growth was 92.2% (inactive). For `COC(=O)C1(C)CCC[C@]2(C)[C@H]3C[C@H]4C(C(C)C)=C[C@]3(CC[C@@H]12)[C@H]1[C@@H]4[C@@H](OC(=O)c2ccco2)CC[C@@H]1OC(=O)c1ccco1` (stereo partly specified), the growth was 99.8% (inactive). With `CC(=O)N1C(=S)NC(=O)C1CC(C)C` (stereo unspecified) the growth was 115% (inactive). For `C#Cc1ccc(C(=O)NCc2ccc(/C=C/C(=O)c3nccn3C)cc2)cc1`, the growth was 51% (inactive). With `Cn1ccnc1C(=O)/C=C/c1ccc(NC(=O)c2ccc(F)cc2)cc1` the growth was 69.4% (inactive). With `O=C(O)c1ccc(-n2cc(CNc3cccc(Cl)c3)c(-c3ccc(F)cc3)n2)cc1` the growth was 108% (inactive). With `CCC1=Cc2cc(OC)ccc2OC12C=Cc1cc(OC)ccc1O2` (stereo unspecified) the growth was 75.3% (inactive). With `CCO/C=N/C1=C(C#N)C(c2ccc(OC)cc2)c2sc3c(C)cccc3c2O1` (stereo unspecified) the growth was 35.2% (inactive). With `COc1cccc(O)c1/C=C(/C)c1ccc2c(OC)cccc2[o+]1` the growth was 95.7% (inactive). With `C#CCNC1CCC(c2csc(C#C)n2)=C1C` (stereo unspecified) the growth was 86.3% (inactive). In the case of `CCO/C=N/C1=C(C#N)C(c2ccc(OC)cc2)c2sc3c(CC)cccc3c2O1` (stereo unspecified), the growth is reported as 63% (inactive). In the case of `C=CCn1c(SCC(=O)Nc2ccc(C(=O)/C=C/c3ccc(Cl)cc3)cc2)nnc1-c1c[nH]c2ccccc12`, the growth is reported as 111% (inactive). `N#Cc1cccc(CN2CCC3=C(C2)C(=O)N(Cc2ccc(Cl)cc2)C2=NCCCN23)c1` was tested, and the growth was 64% (inactive). For `CCN(CC)c1cn(-c2ccc(S(N)(=O)=O)cc2)nn1`, the growth was 109% (inactive). With `CCCCCc1ccc(S(=O)(=O)Nc2cccc(-c3csc(NC(=O)CCCCCN4CCN(C)CC4)n3)c2)cc1` the growth was 93.5% (inactive). For `CCCCCc1ccc(S(=O)(=O)Nc2cc(-c3csc(NC(=O)CN4CCN(C)CC4)n3)ccc2OC)cc1`, the growth was 87.7% (inactive). For `COc1ccccc1NCc1cccn1Cc1ccc(F)cc1`, the growth was 93.3% (inactive). For `CC(=O)c1cc(C(=O)c2ccc(Br)cc2)n2cc(C)cc(C)c12`, the growth was 79% (inactive). In the case of `O=C1Nc2ccccc2/C1=C/c1ccc(COCC2CO2)n1-c1ccc(O)cc1` (stereo unspecified), the growth is reported as 106% (inactive). For `C/C(=N\O)[C@H]1C[C@]23CC[C@]4(C)[C@H](CC[C@@H]5[C@@]6(C)CC/C(=N/O)C(C)(C)[C@@H]6CC[C@]54C)[C@H]2[C@H](C)C1(C)OC3`, the growth was 107% (inactive). With `NC(N)=Nc1ccc(Oc2cccc(Oc3ccc(Cl)c(C(F)(F)F)c3)c2)cn1` the growth was 73.9% (inactive). `COc1ccc([C@@H]2c3[nH]c4ccccc4c3C[C@H]3C(=O)N(C4CCN(CC5CCCCC5)CC4)CC(=O)N23)c(OC)c1` was tested, and the growth was 80.3% (inactive). `COc1ccc(C2CC(c3ccc(Nc4nc(NCCO)nc(N5CCOCC5)n4)cc3)=Nc3c(N)nc(N)nc3N2)cc1` (stereo unspecified) was tested, and the growth was 99.2% (inactive). In the case of `Cc1ccc2c(c1)Oc1nc(N)c(C#N)c(N)c1C2Sc1ccc(F)cc1` (stereo unspecified), the growth is reported as -88.4% (active). With `O=C(CCn1c[n+](CC(=O)c2ccc(-c3ccccc3)cc2)c2ccccc21)Nc1cccc2cccnc12` the growth was 53.7% (inactive). For `O=S(=O)(NCCNc1nccc(-n2cnc3ccccc32)n1)c1ccc(Cl)cc1`, the growth was 99.3% (inactive). With `O=C1CCCc2nc(Nc3ccc(S(=O)(=O)Nc4ccc([N+](=O)[O-])cc4)cc3)ncc21` the growth was 117% (inactive).
